In PubChem BioAssay (NCATS):
Inconclusive results are not listed. Active and inactive are the calls of the source. The call rests on the fitted dose curve; in most records, active means well fitted curve in the direction sought with a large enough effect; inconclusive means small, poorly fitted or top-dose-only effect, or another doubt; inactive means no such curve, though single readings can be large; an effect the other way counts as inactive or inconclusive.

Columns and labels:
[1] = qHTS of pediatric cancer cell lines to identify multiple opportunities for drug repurposing: Primary screen for U-2 OS cells (AID 1347096); further: nearly all actives have a fitted effect of over 50% in size
Outline: (§1)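 Cells (500-1,000/well) in growth media were settled 5 h at 37 degrees C, then given compounds for 48 h. Viability was read as CellTiter-Glo luminescence. Primary runs used MIPE at 11 points (0.78 nM-46 µM) and NPC at 8 points (0.59 nM-46 µM); follow-ups used 11 points.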

[2] = qHTS of pediatric cancer cell lines to identify multiple opportunities for drug repurposing: Primary screen for Saos-2 cells (AID 1347097); further: nearly all actives have a fitted effect of over 40% in size
Outline: (§2)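 Plated cells (500-1,000 per well, growth media) were allowed to settle for 5 hours, treated with compound dilutions for 48 hours, then lysed with CellTiter-Glo for 15 min at room temperature before luminescence reading.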

[3] = qHTS of pediatric cancer cell lines to identify multiple opportunities for drug repurposing: Primary screen for SK-N-SH cells (AID 1347098); further: nearly all actives have a fitted effect of over 65% in size
Outline: (§3)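 Cells (500-1,000/well) rested 5 h, then received compounds for 48 h; metabolically active cells were measured by CellTiter-Glo luminescence. Final concentrations spanned up to 46 µM (MIPE, 11-point) or 0.59 nM-46 µM (NPC, 8-point) in primary screens, 11-point in follow-ups.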

[4] = qHTS of pediatric cancer cell lines to identify multiple opportunities for drug repurposing: Primary screen for NB1643 cells (AID 1347099); further: nearly all actives have a fitted effect of over 50% in size
Outline: as §2

[5] = qHTS of pediatric cancer cell lines to identify multiple opportunities for drug repurposing: Primary screen for LAN-5 cells (AID 1347100)
Outline: as §1

[6] = qHTS of pediatric cancer cell lines to identify multiple opportunities for drug repurposing: Primary screen for BT-12 cells (AID 1347101); further: nearly all actives have a fitted effect of over 25% in size
Outline: as §3

[7] = qHTS of pediatric cancer cell lines to identify multiple opportunities for drug repurposing: Primary screen for Rh18 cells (AID 1347102); further: nearly all actives have a fitted effect of over 65% in size
Outline: as §1

[8] = qHTS of pediatric cancer cell lines to identify multiple opportunities for drug repurposing: Primary screen for RD cells (AID 1347104); further: nearly all actives have a fitted effect of over 55% in size
Outline: as §2

[9] = qHTS of pediatric cancer cell lines to identify multiple opportunities for drug repurposing: Primary screen for OHS-50 cells (AID 1347103); further: nearly all actives have a fitted effect of over 40% in size
Outline: as §3

[10] = qHTS of pediatric cancer cell lines to identify multiple opportunities for drug repurposing: Primary screen for MG 63 (6-TG R) cells (AID 1347105); further: nearly all actives have a fitted effect of over 50% in size
Outline: as §2
Potency means the concentration at half of the fitted maximal effect.

SMILES	Potency [1]	Potency [2]	Potency [3]	Potency [4]	Potency [5]	Potency [6]	Potency [7]	Potency [8]	Potency [9]	Potency [10]
CC[C@H]1CN2CCc3cc(OC)c(OC)cc3[C@H]2C[C@@H]1C[C@@H]1NCCc2cc(OC)c(OC)cc21	1.18 µM (active)	0.526 µM (active)	0.341 µM (active)	0.418 µM (active)	0.833 µM (active)	0.193 µM (active)	2.09 µM (active)	0.469 µM (active)	–	–
COc1cc2c(NC3CCN(C(C)C)CC3)nc(C3CCCCC3)nc2cc1OCCCN1CCCC1	inactive	18.7 µM (active)	10.8 µM (active)	20.9 µM (active)	20.9 µM (active)	27.3 µM (active)	23.5 µM (active)	11.8 µM (active)	19.3 µM (active)	23.5 µM (active)
Nc1ccccc1NC(=O)c1ccc(CNC(=O)OCc2cccnc2)cc1	1.87 µM (active)	2.35 µM (active)	17.1 µM (active)	1.87 µM (active)	0.833 µM (active)	7.69 µM (active)	2.96 µM (active)	5.26 µM (active)	0.863 µM (active)	4.69 µM (active)
COc1c(N2C[C@@H]3CCCN[C@H]3C2)c(F)cc2c(=O)c(C(=O)O)cn(C3CC3)c12	inactive	inactive	inactive	inactive	inactive	–	inactive	inactive	inactive	inactive
Cc1cc(Nc2cc(N3CCN(C)CC3)nc(Sc3ccc(NC(=O)C4CC4)cc3)n2)n[nH]1	inactive	inactive	21.5 µM (active)	20.9 µM (active)	0.105 µM (active)	21.7 µM (active)	16.6 µM (active)	18.7 µM (active)	6.85 µM (active)	18.7 µM (active)
Clc1ccc2ncc(-c3cccc(NC4CNC4)n3)n2c1	inactive	inactive	3.41 µM (active)	–	16.6 µM (active)	8.63 µM (active)	inactive	–	–	inactive
CC1(C)OC2=C(C(=O)c3ccccc3C2=O)[C@H](NCc2ccccc2)[C@H]1O	9.35 µM (active)	5.9 µM (active)	4.82 µM (active)	–	5.26 µM (active)	13.7 µM (active)	7.43 µM (active)	10.5 µM (active)	4.32 µM (active)	9.35 µM (active)
COCCOc1ccc2c(c1)ncn2-c1ccc2cccc(N3CCC(N)CC3)c2n1	18.7 µM (active)	18.7 µM (active)	21.5 µM (active)	–	9.35 µM (active)	27.3 µM (active)	26.4 µM (active)	29.6 µM (active)	–	29.6 µM (active)
CC=C1NC(=O)[C@H]2CSSCCC=C[C@H](CC(=O)N[C@H](C(C)C)C(=O)N2)OC(=O)[C@H](C(C)C)NC1=O	0.0296 µM (active)	0.0118 µM (active)	0.121 µM (active)	–	0.0093 µM (active)	0.0122 µM (active)	0.0053 µM (active)	0.0148 µM (active)	0.0193 µM (active)	0.0118 µM (active)
Clc1cccc(-n2nnnc2NCc2ccccc2Oc2ccccn2)c1Cl	inactive	inactive	inactive	inactive	–	–	inactive	inactive	–	inactive
CN(C)Cc1c(C(=O)NCCOc2ccc(C(=O)NO)cc2)oc2ccccc12	2.96 µM (active)	2.96 µM (active)	2.41 µM (active)	0.935 µM (active)	–	3.85 µM (active)	0.59 µM (active)	1.87 µM (active)	0.769 µM (active)	3.72 µM (active)
Fc1cc(-c2cccc3ncc(-c4cnn(C5CCNCC5)c4)nc23)cc(F)c1CN1CCOCC1	inactive	29.6 µM (active)	24.1 µM (active)	–	26.4 µM (active)	27.3 µM (active)	20.9 µM (active)	18.7 µM (active)	–	–
O=C1CCC[C@@H]2[C@H]3CCC[N+]4([O-])CCC[C@@H](CN12)[C@@H]34 (some centres not stated)	inactive	inactive	inactive	–	inactive	inactive	inactive	inactive	inactive	inactive
O=C(c1cncc(Br)c1)N1CCC(N2CCCC2)CC1	inactive	inactive	inactive	–	inactive	inactive	inactive	–	inactive	inactive
O=c1[nH]c(=O)n(C2CCCO2)cc1F (configuration not stated)	inactive	inactive	inactive	inactive	–	inactive	inactive	inactive	inactive	inactive
CCCNC(=O)Nc1ccc(Oc2ncnc3cc(OC)c(OC)cc23)cc1Cl	inactive	inactive	inactive	inactive	–	inactive	inactive	inactive	–	–
CC(C)(C)c1cc(NC(=O)Nc2ccc(-c3cn4c(n3)sc3cc(OCCN5CCOCC5)ccc34)cc2)no1	inactive	18.7 µM (active)	inactive	–	inactive	inactive	inactive	–	–	23.5 µM (active)

SMILES	Potency [1]	Potency [2]	Potency [3]	Potency [4]	Potency [5]	Potency [6]	Potency [7]	Potency [8]	Potency [9]	Potency [10]
CC(=O)OCC(=O)[C@@]1(O)[C@H](C)C[C@H]2[C@@H]3C=C(C)C4=Cc5c(cnn5-c5ccccc5)C[C@]4(C)[C@@H]3[C@@H](O)C[C@@]21C	18.7 µM (active)	18.7 µM (active)	inactive	13.2 µM (active)	–	21.7 µM (active)	13.2 µM (active)	–	–	18.7 µM (active)
CCn1cc(-c2ccnc3[nH]c(-c4cccc(CN(C)C)c4)cc23)c(-c2ccc(NC(=O)N(C)C)cc2)n1	18.7 µM (active)	3.72 µM (active)	3.04 µM (active)	3.32 µM (active)	0.0264 µM (active)	–	16.6 µM (active)	10.5 µM (active)	–	4.69 µM (active)
CN(C)CC(C)(C)CNc1nn2c(-c3ccccc3)nnc2cc1C1CCC1	inactive	5.9 µM (active)	1.21 µM (active)	0.935 µM (active)	0.418 µM (active)	–	–	–	1.37 µM (active)	2.96 µM (active)
O=C(O)c1ccc2c(c1)nc(Nc1cccc(Cl)c1)c1ccncc12	18.7 µM (active)	4.69 µM (active)	12.1 µM (active)	–	7.43 µM (active)	19.3 µM (active)	14.8 µM (active)	9.35 µM (active)	3.06 µM (active)	3.72 µM (active)
Cn1cc(-c2[nH]c3cc(NC(=O)[C@H](N)C4CCCCC4)cc4c3c2C=NNC4=O)cn1	11.8 µM (active)	4.69 µM (active)	19.2 µM (active)	–	1.48 µM (active)	inactive	–	14.8 µM (active)	1.22 µM (active)	–
NC(=O)Nc1cc(-c2cccc(F)c2)sc1C(=O)N[C@H]1CCCNC1	0.935 µM (active)	1.32 µM (active)	1.71 µM (active)	0.526 µM (active)	0.469 µM (active)	–	13.2 µM (active)	3.72 µM (active)	–	7.43 µM (active)
COC(=O)[C@]12CCC(C)(C)C[C@@H]1[C@@H]1C(=O)C=C3[C@@]4(C)C=C(C#N)C(=O)C(C)(C)[C@@H]4CC[C@@]3(C)[C@]1(C)CC2	0.935 µM (active)	0.743 µM (active)	1.92 µM (active)	0.662 µM (active)	0.833 µM (active)	–	0.935 µM (active)	0.526 µM (active)	0.685 µM (active)	0.743 µM (active)
COC(=O)C[C@](O)(CCCC(C)(C)O)C(=O)O[C@@H]1C(OC)=C[C@]23CCCN2CCc2cc4c(cc2[C@H]13)OCO4	inactive	18.7 µM (active)	inactive	–	inactive	inactive	inactive	inactive	inactive	inactive
O=c1[nH]nc(Sc2ncc([N+](=O)[O-])s2)n1-c1ccc2c(c1)OCCO2	11.8 µM (active)	10.5 µM (active)	12.1 µM (active)	4.69 µM (active)	–	17.2 µM (active)	9.35 µM (active)	13.2 µM (active)	9.68 µM (active)	5.9 µM (active)
Nc1nccc(Oc2ccc(NC(=O)c3c[nH]cc(-c4ccc(F)cc4)c3=O)cc2F)c1Cl	inactive	18.7 µM (active)	6.81 µM (active)	14.8 µM (active)	–	13.7 µM (active)	18.7 µM (active)	26.4 µM (active)	7.69 µM (active)	18.7 µM (active)
Nc1nc(-c2nn(Cc3ccccc3F)c3ncccc23)nc(N)c1N1CCOCC1	inactive	inactive	inactive	inactive	inactive	–	inactive	inactive	–	inactive
COc1cc(OC2CCN(C)CC2)ccc1Nc1ncc2c(n1)n(C1CCCC1)c(=O)n2C	23.5 µM (active)	18.7 µM (active)	12.1 µM (active)	10.5 µM (active)	13.2 µM (active)	–	20.9 µM (active)	18.7 µM (active)	–	23.5 µM (active)
Cc1nc(Nc2n[nH]c3c2CN(C(=O)N[C@H](CN(C)C)c2ccccc2)C3(C)C)c2sccc2n1	9.35 µM (active)	1.66 µM (active)	17.1 µM (active)	0.935 µM (active)	0.418 µM (active)	–	1.32 µM (active)	2.96 µM (active)	0.0032 µM (active)	9.35 µM (active)
O=c1c2ccccc2nc2n1CCc1c-2[nH]c2ccccc12	inactive	inactive	inactive	inactive	–	–	inactive	inactive	inactive	inactive
Cc1cnc(Nc2ccc(F)cc2Cl)nc1-c1c[nH]c(C(=O)N[C@H](CO)c2cccc(Cl)c2)c1	7.43 µM (active)	1.48 µM (active)	17.1 µM (active)	18.7 µM (active)	–	–	16.6 µM (active)	2.35 µM (active)	–	29.6 µM (active)
CNC(=O)c1ccccc1Nc1nc(Nc2ccc(N3CCOCC3)cc2OC)ncc1Cl	18.7 µM (active)	1.18 µM (active)	6.07 µM (active)	0.332 µM (active)	–	–	5.9 µM (active)	–	0.306 µM (active)	0.935 µM (active)
